Experimental data as given in PubChem BioAssay (Tox21).
Active and inactive are the calls of the source. Unless noted, the call rests on the fitted dose curve; in most records, active means well fitted curve in the direction sought with a large enough effect in the repeat runs; inconclusive means weak or mixed curves; inactive means no such curve, though single readings can be large; an effect the other way counts as inactive or inconclusive.

Experiments:
[1] = qHTS assay for small molecules that induce genotoxicity in human embryonic kidney cells expressing luciferase-tagged ATAD5 (AID 651632); further: nearly all actives have a fitted effect of over 15% in size
How it was run: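 DMSO vehicle served as the control. HEK293T reporter cells, 16 hr at 37C, then 30 min Amplite at room temperature; ATAD5 induction is measured as luciferase activity.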

[2] = qHTS assay for small molecules that induce genotoxicity in human embryonic kidney cells expressing luciferase-tagged ATAD5 - cell viability (AID 651634; calls by dose curve; further: nearly all actives have a fitted effect of over 25% in size)
How it was run: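 Here HEK293T cells with the ATAD5 luciferase reporter are incubated with test compounds for 15.5 hr, and cytotoxicity is then gauged by measuring protease activity in live cells using fluorescence.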

[3] = qHTS assay for small molecule disruptors of the mitochondrial membrane potential (AID 720635); further: potency means the concentration at half of the fitted maximal effect
How it was run: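 HepG2 cells exposed to compound 1 hr at 37C, then Mito-MPS dye 30 min. Ratio read of aggregate (540/590 nm) versus monomer (490/535 nm) fluorescence.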

[4] = qHTS assay to test for compound auto fluorescence at 590 nm (red) in HepG2 cells (AID 720674)
How it was run: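 Seeding: 2,000 HepG2 cells/well, MEM/10% FBS, overnight 37 C. Dosing: compound vs DMSO. Incubation: 1 hr, 37 C, 5% CO2. Read: fluorescence 540 ex/590 em, Rose Bengal sodium as red reference.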

[5] = qHTS assay to test for compound auto fluorescence at 535 nm (green) in HepG2 cells (AID 720675)
[6] = qHTS assay to test for compound auto fluorescence at 460 nm (blue) in HEK293 cells (AID 720678)
How it was run: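 Blue-channel (Ex/Em 405/460 nm) intensity measured in HEK293 cultures after overnight compound exposure at 37C; signal expressed relative to triamterene. Cells plated 2,000 per well in 10% dialyzed FBS medium and allowed 4-5 hr to attach.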

[7] = qHTS assay to test for compound auto fluorescence at 590 nm (red) in HEK293 cells (AID 720679)
How it was run: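 Red-channel autofluorescence (Ex/Em 540/590 nm; Rose Bengal sodium reference) was measured after overnight 37C, 5% CO2 exposure of attached HEK293 cells, 2,000 per well in medium with 10% dialyzed FBS.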

[8] = qHTS assay to test for compound auto fluorescence at 535 nm (green) in HEK293 cells (AID 720680)
[9] = qHTS assay to test for compound auto fluorescence at 460 nm (blue) in HEK293 cell free culture (AID 720681)
How it was run: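 Compounds were added to cell-free DMEM with 10% FBS and fluorescence read directly. The blue channel used 405 nm excitation and 460 nm emission, with triamterene as the reference fluorophore.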

[10] = qHTS assay to test for compound auto fluorescence at 535 nm (green) in HEK293 cell free culture (AID 720682)
How it was run: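 DMEM + 10% FBS, cell-free; cpd or DMSO pinned in; Ex485/Em535 read; output as fluorescein-equivalent signal.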

[11] = qHTS assay to test for compound auto fluorescence at 590 nm (red) in HEK293 cell free culture (AID 720683)
How it was run: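 Cell-free wells of DMEM with 10% FBS received compound, and intrinsic fluorescence was read at excitation/emission 540/590 nm. Values expressed as equivalence to Rose Bengal sodium.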

[12] = qHTS assay to test for compound auto fluorescence at 590 nm (red) in HepG2 cell free culture (AID 720684)
How it was run: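 Rose Bengal sodium served as the reference for red signal. Test compounds were dispensed into serum-containing MEM (10% FBS) without cells, and plates were read at 540/590 nm.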

[13] = qHTS assay to test for compound auto fluorescence at 460 nm (blue) in HepG2 cell free culture (AID 720685)
How it was run: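 Cell-free plates of MEM plus 10% FBS received 23 nL compound or DMSO vehicle; blue-channel (405/460 nm) intensity scored against triamterene as reference fluorophore.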

[14] = qHTS assay to test for compound auto fluorescence at 535 nm (green) in HepG2 cell free culture (AID 720686)
[15] = qHTS assay to test for compound auto fluorescence at 460 nm (blue) in HepG2 cells (AID 720687)
How it was run: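 HepG2 cells in MEM with 10% FBS, attached overnight at 37 C, were exposed to compound or DMSO for 1 hr at 37 C, 5% CO2. Blue fluorescence was read at 405/460 nm, with triamterene as reference fluorophore.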

[16] = target: Glucocorticoid receptor (Homo sapiens) (UniProt P04150); experiment: qHTS assay to identify small molecule agonists of the glucocorticoid receptor (GR) signaling pathway (AID 720691; active means well fitted activation curve with a large enough effect in the signal ratio in the repeat runs, not every such curve was filed as active; inconclusive means weak or mixed curves, or effect the other way; inactive means no such curve, though single readings can be large or run the other way; the % refers to the signal ratio; further: potency means the concentration at half of the fitted maximal effect)
Chain of Glucocorticoid receptor (Homo sapiens) (P04150 whole entry, looked up): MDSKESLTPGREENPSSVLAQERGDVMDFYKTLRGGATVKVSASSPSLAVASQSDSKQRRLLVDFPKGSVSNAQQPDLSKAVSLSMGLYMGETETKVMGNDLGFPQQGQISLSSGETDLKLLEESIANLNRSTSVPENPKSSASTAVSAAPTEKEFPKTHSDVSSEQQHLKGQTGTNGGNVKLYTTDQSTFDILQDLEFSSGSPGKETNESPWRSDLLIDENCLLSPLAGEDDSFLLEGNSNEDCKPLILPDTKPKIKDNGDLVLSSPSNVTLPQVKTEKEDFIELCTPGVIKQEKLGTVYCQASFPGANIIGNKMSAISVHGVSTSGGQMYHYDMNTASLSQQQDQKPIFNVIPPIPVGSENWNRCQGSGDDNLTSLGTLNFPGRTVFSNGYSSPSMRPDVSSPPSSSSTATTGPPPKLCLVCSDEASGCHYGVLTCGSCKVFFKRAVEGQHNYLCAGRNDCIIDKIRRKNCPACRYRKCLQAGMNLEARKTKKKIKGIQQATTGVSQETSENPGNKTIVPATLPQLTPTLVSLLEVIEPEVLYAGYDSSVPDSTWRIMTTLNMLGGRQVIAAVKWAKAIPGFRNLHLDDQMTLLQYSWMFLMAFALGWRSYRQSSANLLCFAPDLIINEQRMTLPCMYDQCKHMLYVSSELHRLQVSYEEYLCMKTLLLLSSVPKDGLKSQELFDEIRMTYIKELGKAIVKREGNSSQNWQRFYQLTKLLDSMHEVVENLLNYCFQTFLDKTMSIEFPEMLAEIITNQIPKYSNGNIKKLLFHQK
How it was run: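 Compounds in DMSO, alongside positive controls, were added to GR-bla HeLa reporter cells and incubated 18 h at 37 C; GRE-driven beta-lactamase was detected by fluorescence after 2 h with FRET substrate at room temperature.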

[17] = qHTS assay for small molecule agonists of the p53 signaling pathway - cell viability (AID 651633; calls by dose curve; further: nearly all actives have a fitted effect of over 30% in size; further: potency means the concentration at half of the fitted maximal effect)
How it was run: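 p53RE-bla cells were treated with compound for 16 hours at 37 C. Cytotoxicity was then measured as CellTiter-Glo luminescence after 30 min at room temperature.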

[18] = target: Glucocorticoid receptor (Homo sapiens) (UniProt P04150); experiment: qHTS assay to identify small molecule antagonists of the glucocorticoid receptor (GR) signaling pathway (AID 720692; active means well fitted inhibition curve with a large enough effect in the signal ratio in the repeat runs, not every such curve was filed as active; inconclusive means weak or mixed curves, or effect the other way; inactive means no such curve, though single readings can be large or run the other way; the % refers to the signal ratio; further: potency means the concentration at half of the fitted maximal effect)
How it was run: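 In a 1536-well cell format, compounds were added 4 h after seeding GR-bla HeLa cells, together with dexamethasone at 5 nM final; reporter activity was measured by FRET-substrate fluorescence following 18 h at 37 C.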

[19] = qHTS assay for small molecule disruptors of the mitochondrial membrane potential - cell viability (AID 720634; calls by dose curve;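 further: human HepG2 liver cancer cells; series mostly up to about 83 µM; nearly all actives have a fitted effect of over 20% in size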)
How it was run: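 Viability of HepG2 cells is scored from ATP content by luminescence; cells are exposed to compound for 1 hr at 37 C and 5% CO2, then dosed with m-MPI dye before the CellTiter-Glo reagent.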
On the % scale 0 is the no-effect control and ±100 the full control effect.

c1cc[c]([Bi]([c]2ccccc2)[c]2ccccc2)cc1
active: Potency [3] 24300 nM
inactive: Potency [1] | Potency [2] | outcome [4] | outcome [5] | Potency [6] | outcome [7] | outcome [8] | Potency [9] | outcome [10] | outcome [11] | outcome [12] | Potency [13] | outcome [14] | Potency [15] | Potency [16]

NC(=O)N(O)[C@@H]1C=C[C@H](Oc2cccc(Oc3ccc(F)cc3)c2)C1
inactive: Potency [1] | Potency [17] | Potency [2] | outcome [5] | Potency [6] | outcome [7] | outcome [8] | outcome [10] | outcome [11] | outcome [12] | Potency [13] | outcome [14] | Potency [15] | Potency [16]

CCC(C)=O
inactive: Potency [1] | Potency [17] | outcome [4] | outcome [5] | Potency [6] | outcome [7] | outcome [8] | Potency [9] | outcome [10] | outcome [11] | outcome [12] | Potency [13] | outcome [14] | Potency [15] | Potency [16]

Cc1ccc(S(=O)(=O)NC2CCCCC2)cc1
active: Potency [3] 21500 nM
inactive: Potency [1] | outcome [4] | outcome [5] | Potency [6] | outcome [7] | outcome [8] | Potency [9] | outcome [10] | outcome [11] | outcome [12] | Potency [13] | outcome [14] | Potency [15] | Potency [16] | Potency [18]

CC1=C(C=O)C(C)(C)CCC1
inactive: Potency [17] | Potency [2] | outcome [4] | outcome [5] | Potency [6] | outcome [7] | outcome [8] | Potency [9] | outcome [10] | outcome [11] | outcome [12] | Potency [13] | outcome [14] | Potency [15] | Potency [16] | Potency [18]

CC(=O)OCC(=O)[C@H]1CC[C@H]2[C@@H]3CCC4=CC(=O)CC[C@]4(C)[C@H]3CC[C@]12C
active: Potency [18] 848 nM
inactive: Potency [17] | Potency [2] | Potency [19] | Potency [3] | outcome [4] | outcome [5] | Potency [6] | outcome [7] | outcome [8] | Potency [9] | outcome [10] | outcome [11] | outcome [12] | Potency [13] | outcome [14] | Potency [15] | Potency [16]

COc1cc2ncnc(Nc3ccc(F)c(Cl)c3)c2cc1OCCCN1CCOCC1
inactive: Potency [1] | outcome [4] | outcome [5] | Potency [6] | outcome [8] | Potency [9] | outcome [10] | outcome [11] | outcome [12] | Potency [13] | outcome [14] | Potency [15] | Potency [16]

CC(C)c1nnc2ccc(-c3ocnc3-c3cc(F)ccc3F)cn12
inactive: Potency [17] | outcome [4] | outcome [5] | Potency [6] | outcome [8] | Potency [9] | outcome [10] | outcome [11] | outcome [12] | Potency [13] | outcome [14] | Potency [15] | Potency [16]

CC#N
inactive: Potency [17] | Potency [2] | outcome [4] | outcome [5] | Potency [6] | outcome [7] | outcome [8] | Potency [9] | outcome [10] | outcome [11] | outcome [12] | Potency [13] | outcome [14] | Potency [15] | Potency [16]

CC(=O)[C@H]1CC[C@H]2[C@@H]3C=CC4=CC(=O)CC[C@@]4(C)[C@@H]3CC[C@]12C
inactive: Potency [17] | Potency [2] | Potency [19] | fluorescence, relative to Rose Bengal [4] -0.279% [at 18.6 µM] | fluorescence, % of fluorescein control [5] -0.0643% [at 18.6 µM] | fluorescence, % of fluorescent control [7] -0.3% [at 18.6 µM] | fluorescence, % of fluorescein [8] -0.274% [at 18.6 µM] | activity change [10] -0.278% [at 18.6 µM] | fluorescence, % of fluorescent control [11] -0.0895% [at 18.6 µM] | fluorescence, % of Rose Bengal [12] -0.458% [at 18.6 µM] | fluorescence, % of fluorescent control [13] -0.0065% [at 18.6 µM] | fluorescence, % of fluorescein control [14] -0.0891% [at 18.6 µM] | fluorescence, % of fluorescent control [15] 0.0499% [at 18.6 µM]
active: Potency [16] 0.7 nM | Potency [18] 1820 nM

CC(C)(O)c1ccccc1CC[C@@H](SCC1(CC(=O)O)CC1)c1cccc(/C=C/c2ccc3ccc(Cl)cc3n2)c1
active: Potency [17] 13300 nM
inactive: Potency [2] | Potency [19] | outcome [4] | outcome [5] | Potency [6] | outcome [8] | Potency [9] | outcome [10] | outcome [11] | outcome [12] | Potency [13] | outcome [14] | Potency [15]

CCc1cccc(N(C)C(N)=Nc2cccc3ccccc23)c1
inactive: Potency [17] | Potency [2] | Potency [3] | outcome [4] | outcome [5] | Potency [6] | outcome [7] | outcome [8] | Potency [9] | outcome [10] | outcome [11] | outcome [12] | Potency [13] | outcome [14] | Potency [15] | Potency [16] | Potency [18]

O=C(O)c1ccc(CO)o1
inactive: Potency [17] | Potency [2] | Potency [19] | Potency [3] | outcome [4] | outcome [5] | Potency [6] | outcome [7] | outcome [8] | Potency [9] | outcome [10] | outcome [11] | outcome [12] | Potency [13] | outcome [14] | Potency [15] | Potency [16] | Potency [18]

OCCSc1ccccc1
inactive: Potency [17] | Potency [2] | Potency [19] | outcome [4] | outcome [5] | Potency [6] | outcome [8] | outcome [10] | outcome [11] | outcome [12] | Potency [13] | outcome [14] | Potency [15] | Potency [16] | Potency [18]

Nc1ccc(C(=O)OCCCOC(=O)c2ccc(N)cc2)cc1
inactive: Potency [17] | outcome [4] | outcome [5] | Potency [6] | outcome [7] | outcome [8] | Potency [9] | outcome [10] | outcome [12] | Potency [13] | outcome [14] | Potency [15] | Potency [16] | Potency [18]
active: Potency [3] 27300 nM

O=C(Nc1ccccc1)Nc1ccccc1
inactive: Potency [1] | outcome [5] | outcome [7] | outcome [8] | Potency [9] | outcome [10] | outcome [11] | outcome [12] | Potency [13] | outcome [14] | Potency [15]
active: Potency [3] 1730 nM

C[C@@H]1C[C@H]2[C@@H]3CCC4=CC(=O)C=C[C@]4(C)[C@@]3(F)[C@@H](O)C[C@]2(C)[C@H]1C(=O)CO
inactive: Potency [17] | Potency [19] | Potency [3] | outcome [4] | outcome [5] | Potency [6] | outcome [7] | outcome [8] | Potency [9] | outcome [10] | outcome [11] | outcome [12] | Potency [13] | outcome [14] | Potency [15]
active: Potency [16] 8.5 nM [inconclusive]

NC(=O)N(O)[C@@H]1COc2cc(OCc3ccccc3)ccc21
inactive: Potency [2] | Potency [19] | outcome [4] | outcome [5] | Potency [6] | outcome [7] | outcome [8] | Potency [9] | outcome [10] | outcome [11] | outcome [12] | Potency [13] | outcome [14] | Potency [15] | Potency [16]

CCC1(C)CC(=O)NC1=O (stereo not given)
inactive: Potency [17] | Potency [2] | Potency [19] | outcome [4] | outcome [5] | Potency [6] | outcome [7] | outcome [8] | Potency [9] | outcome [10] | outcome [12] | Potency [13] | outcome [14] | Potency [15] | Potency [16] | Potency [18]

Cc1ccc(S)cc1
inactive: Potency [17] | Potency [2] | Potency [19] | Potency [3] | outcome [4] | outcome [5] | Potency [6] | outcome [7] | outcome [8] | Potency [9] | outcome [10] | outcome [11] | outcome [12] | Potency [13] | outcome [14] | Potency [15]
